Measurements reported in PubChem BioAssay (NCI).
About 79,000 compounds went through this panel and 15% of them were active in at least one assay; those are over-represented in the sample as a whole. Calls of active or inactive are those of the source. Rule as the data show it: active = growth inhibition above about 70%; inactive = the rest.

Columns and labels:
[1] = NCI Yeast Anticancer Drug Screen. Data for the rad50 strain (AID 155);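 also: 0% = growth of vehicle-only cultures of the same strain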; conditions: S. cerevisiae rad50 strain growth inhibition; at 50.0 µM; hits give high values
In short: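 A DNA repair-deficient yeast mutant serves as the test organism; compound-induced growth inhibition is calculated against vehicle-treated cells.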

[2] = NCI Yeast Anticancer Drug Screen. Data for the mec2-1 strain (AID 157); conditions: S. cerevisiae mec2-1 strain, at 50.0 µM, hits give high values
In short: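 mec2-1 yeast strain, carrying an alteration in DNA damage repair or cell cycle control, was exposed to compounds; growth inhibition was measured relative to vehicle-treated controls.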

[3] = NCI Yeast Anticancer Drug Screen. Data for the sgs1 mgt1 strain (AID 161);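 also: 0% = growth of cultures given vehicle only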; conditions: S. cerevisiae sgs1 mgt1 strain, at 50.0 µM, hits give high values
In short: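 Growth of a repair-deficient yeast mutant was monitored after compound treatment and expressed as inhibition relative to vehicle-treated cultures.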

[4] = NCI Yeast Anticancer Drug Screen. Data for the cln2 rad14 strain (AID 165);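 also: 0% = growth equal to vehicle treated cultures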; conditions: S. cerevisiae cln2 rad14 strain, at 50.0 µM, hits give high values
In short: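 Yeast carrying cln2 and rad14 alterations (cell cycle control and DNA damage repair) were exposed to compounds. Growth inhibition was measured against vehicle-treated controls.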

[5] = NCI Yeast Anticancer Drug Screen. Data for the bub3 strain (AID 167); conditions: S. cerevisiae bub3 mutant strain, at 50.0 µM, hits give high values
In short: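 Inhibition values come from growth of compound-treated mutant yeast normalised to vehicle-treated controls.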

[6] = NCI Yeast Anticancer Drug Screen. Data for the mlh1 rad18 strain (AID 175); conditions: S. cerevisiae mlh1 rad18 strain growth inhibition; at 50.0 µM; hits give high values
In short: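 Growth inhibition of the yeast strain was measured after compound exposure and expressed relative to vehicle-treated controls. The strain carries defined defects in DNA damage repair.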

Measured: growth inhibition

CC1(C)O[C@H]2[C@H](O)C[C@](O)(CO)C[C@H]2O1
inactive: [1] 1.3% | [2] 3.85% | [3] -0.65% | [4] -27.6% | [5] -9.25% | [6] 1.25%

Cc1nnc2ncccn12
inactive: [1] 31.1% | [2] -10.3% | [3] 8.4% | [4] -0.1% | [5] 0.55% | [6] -42.2%

CC1=CC(C)(C)Nc2ccccc2N1
inactive: [1] -7.1% | [2] -4.85% | [3] -8.8% | [4] 14.2% | [5] -3% | [6] 1.45%

COc1ccc(C(=O)C[n+]2cc(Br)cc(Br)c2)cc1
inactive: [1] 7.9% | [2] -12.8% | [3] -7% | [4] -3.95% | [5] 14.1% | [6] -8.95%

CCCCCCCCCCCCCCCCOCC(COS(C)(=O)=O)OS(C)(=O)=O (centres undefined)
inactive: [1] 20% | [2] 2.15% | [3] 12.2% | [4] 33.3% | [5] 7.9% | [6] 1.5%

CC(=O)OCC(C)(C(N)=O)c1ccccc1 (centres undefined)
inactive: [1] -36.9% | [2] -9.15% | [3] -5.5% | [4] -32% | [5] -5.9% | [6] 1.85%

O=c1cc(C(Br)(Br)Br)[nH]c2ccccc12
inactive: [1] 19.4% | [2] 3.25% | [3] 9.45% | [4] -5.7% | [5] 4.55% | [6] 18%

O=c1[nH]cc(CNC2CCCCC2)c(=O)[nH]1
inactive: [1] 21.5% | [2] -9.35% | [3] 7.65% | [4] -0.2% | [5] 4.6% | [6] 8.2%

O=C(Nc1ncnc2c1ncn2C1OC(COC(=O)c2ccccc2)C(OC(=O)c2ccccc2)C1OC(=O)c1ccccc1)c1ccccc1 (centres undefined)
inactive: [1] 5.15% | [2] 15.6% | [3] -1.25% | [4] 10.8% | [5] 4.05% | [6] 34.6%

O=C1CCC(C(=O)Nc2ccc(Cl)c(Cl)c2)N1 (centres undefined)
inactive: [1] 1.75% | [2] 10.6% | [3] 8.5% | [4] -10.7% | [5] 1.1% | [6] -8.15%

COCOc1c(OC)c(C2(O)C(=O)N(C)c3ccccc32)c(OCOC)c(OC)c1C1(O)C(=O)N(C)c2ccccc21 (centres undefined)
inactive: [1] 0.9% | [2] 13.8% | [3] -14.9% | [4] -3.9% | [5] 0% | [6] 15.4%

CCCCCCCC(=O)Nc1ccc(-n2c(=O)cc(C)n2C)cc1
inactive: [1] 15.7% | [2] -1.25% | [3] 12.2% | [4] -32% | [5] -7.7% | [6] 14.1%

CC(=O)Nc1cc([N+](=O)[O-])c2[nH]c(=O)c3ccccc3c2c1
inactive: [1] -7.7% | [2] -6.7% | [3] -12.4% | [4] -9.45% | [5] -3.2% | [6] -0.15%

O=C1OC2C(O)COC2(O)C1(O)Cc1c[nH]c2ccccc12 (centres undefined)
inactive: [1] 14.1% | [2] -6.4% | [3] -5.45% | [4] 0.5% | [5] 3.35% | [6] -11.2%

O=C1NC2NC(=O)NC2N1 (centres undefined)
inactive: [1] 6.6% | [2] -27.1% | [3] -3% | [4] -9.6% | [5] -2.05% | [6] 10.2%

Cc1nc(C)c(C(=O)NN)cc1C(=O)NN
inactive: [1] 9.05% | [2] -3.7% | [3] -4.6% | [4] 7.45% | [5] -0.7% | [6] -14.7%

c1ccc2cc(CNCCCCNCCCNCc3ccc4ccccc4c3)ccc2c1
inactive: [1] 63.8% | [2] 38.6% | [3] 62.3% | [4] 46.2%
active: [5] 85% | [6] 76.3%

Nc1scc[n+]1CCC(=O)[O-]
inactive: [1] -10.1% | [2] 0.75% | [3] 3.4% | [4] -13.2% | [5] -2.75% | [6] -15.8%

c1ccc(CC(c2cccc3ccccc23)N2CCOCC2)cc1 (centres undefined)
inactive: [1] 22.2% | [2] 23.9% | [3] 39.7% | [4] -7.55% | [5] 30% | [6] 23.2%

CC(=O)Nc1ccc(/C=C2\C(=O)Nc3ccccc32)cc1
inactive: [1] -15.4% | [2] -20.1% | [3] -23% | [4] -11.8% | [5] -8.5% | [6] -5.9%

Cc1nc(N)[nH]c(=O)c1CCCN(c1ccccc1)S(=O)(=O)c1ccc(N)cc1
inactive: [1] 9.4% | [2] -1.35% | [3] -2.3% | [4] -22.9% | [5] -2.35% | [6] 19.6%

O=C(Nc1ncccn1)c1ccc(Cl)cc1Cl
inactive: [1] -11.9% | [2] 4.8% | [3] 30.6% | [4] -21.5% | [5] 10.6% | [6] 32.3%

CC(C)(O)/C(=N/O)c1ccc(-c2ccccc2)cc1
inactive: [1] -4.05% | [2] -18.3% | [3] 0.35% | [4] -16.1% | [5] 9.35% | [6] 10.8%

O=C(Cn1c2c(c3ccccc31)CCCC2)N1CCCCC1
inactive: [1] -40.5% | [2] -74% | [3] -31.2% | [4] -22.2% | [5] -8.6% | [6] -26.2%

CC(C)(C)C1CCC(C(=O)c2ccccc2)CC1 (centres undefined)
inactive: [1] -7.75% | [2] -4.05% | [3] -0.75% | [4] -45.3% | [5] -28.6% | [6] 1.7%

Cn1c(=O)ccc2c(=O)c3c(ccc4ccccc43)oc21
inactive: [1] -10.1% | [2] -12.3% | [3] -28.1% | [4] -10.1% | [5] -7.05% | [6] -23.9%

Cn1c(=O)c(Br)cc2ccccc21
inactive: [1] 10.2% | [2] 13.9% | [3] 21.3% | [4] 8.45% | [5] 9.1% | [6] 33.5%

CN(C(=O)c1ccc(C(=N)N)cc1)c1ccccc1
inactive: [1] -8.3% | [2] -7.3% | [3] -5.1% | [4] -12.8% | [5] -0.05% | [6] -8.95%

CC(CN(C)C)N(C)C (centres undefined)
inactive: [1] -14.7% | [2] -34.5% | [3] -41.6% | [4] -7.75% | [5] -4.6% | [6] 0.15%

Cc1cc(N(CCC#N)CCC#N)ccc1/C=C(\NC(=O)/C=C/c1ccccc1)C(=O)Nc1ccccc1Cl
inactive: [1] 32.3% | [2] 13.8% | [3] 42.1% | [4] 9.7% | [5] 1.2% | [6] 14.9%

COC(=O)C(C/C=C(\C)c1ccccc1)C(C)=O (centres undefined)
inactive: [1] -13.1% | [2] -23.7% | [3] -25% | [4] 19.1% | [5] -23.1% | [6] -0.35%

CC1(C)CN(Cc2ccccc2)C(C)(C)CN1
inactive: [1] -5.85% | [2] -6.65% | [3] -6.4% | [4] -54.6% | [5] -10.5% | [6] -4.65%

O=S(=O)(CSc1ccccc1)c1ccccc1
inactive: [1] -21.9% | [2] -33.1% | [3] -16.6% | [4] -8.35% | [5] -25.6% | [6] -39.1%

Cc1ccc(S(=O)(=O)NC(CC(C)C)C(=O)O)cc1 (centres undefined)
inactive: [1] 6.65% | [2] -10.6% | [3] -4.55% | [4] -34.2% | [5] 1.3% | [6] 0.45%

CCN(CC)S(=O)(=O)Nc1c(C)n(C)n(-c2ccccc2)c1=O
inactive: [1] -5.6% | [2] -17.2% | [3] -4.05% | [4] -3.7% | [5] -2% | [6] 14%

O=C(O)Cn1cnc2c(=O)[nH]c(Nc3ccccc3)nc21
inactive: [1] 24.4% | [2] 9.1% | [3] 34.9% | [4] 5.35% | [5] 15.5% | [6] -17.1%

Cc1cc(Cl)nc(/N=C(\N)Nc2ccc(Cl)c(Cl)c2)n1
inactive: [1] -1.95% | [2] 5.45% | [3] -1.05% | [4] -11.7% | [5] 6.1% | [6] 7.6%

Nc1ccc(S(=O)(=O)NC(=O)c2ccccc2)cc1
inactive: [1] 12.8% | [2] -7% | [3] 10.1% | [4] -26.9% | [5] -3% | [6] 0.2%

CCN1CCCC(Nc2nc(Nc3ccc(Cl)c(Cl)c3)nc3ccc(Cl)cc23)C1 (centres undefined)
active: [1] 99.2% | [2] 99.7% | [3] 99.7% | [4] 99.5% | [5] 99.4% | [6] 99.5%
